Results from PubChem BioAssay AID463173 (ICCB-Longwood Screening Facility, Harvard Medical School, 2010).
Screen size: about 52,000 compounds; about 4,300 (8.3%) were called active. What follows is part of a selection rich in actives, with near analogues and random picks from the rest. Values without a mark were called inactive. Cut-off read from the data, not from the text of the source: active = survival mostly below about 52% (no sharp cut-off); inactive = mostly above about 56%.

system: DeltatarO mutant; test: growth inhibition of S. aureus wild type versus tarO mutant, primary screen, teichoic acid synthesis inhibitors, RN4220, OD600 (AID 463173); details: OD600, 18 h, hits give low values, screened at 18.75 µg/mL (by protocol)

SMILES	survival
CCc1c(C)sc(NC(=O)c2cc(-c3ccc(OC)cc3)on2)c1C#N	50% (active)
COc1ccccc1NC(=O)N1CCN(c2cc(-c3ccccc3)nc3ncnn23)CC1	66%
O=C(CSc1nc(-c2ccc(F)cc2)[nH]c1-c1ccc(F)cc1)Nc1ccc2c(c1)OCO2	97%
COc1ccc(CNC(=O)Cn2ncc3c(=O)oc4ccccc4c32)c(OC)c1	89%
CC(=O)c1cccc(NS(=O)(=O)c2cc3c(cc2C)N(C(C)=O)CCO3)c1	95%
COc1ccc(-c2noc(CCC(=O)Nc3cccc(C)c3C)n2)cc1OC	69%
CCOc1ccc(C(CC(=O)Nc2cc(C)c(Cl)cc2OC)N2Cc3ccccc3C2=O)cc1OC (centres undefined)	70%
Cc1ccc(C(=O)Nc2nnc(S(=O)(=O)N3CCN(c4ccc(F)cc4)CC3)s2)cc1	56%
O=C(NCCc1ccccc1)c1cc(-c2ccccc2)nc2n[nH]c(-c3ccccc3)c12	55%
CC(C)c1ccc(OCC(=O)NC(Cc2c[nH]c3ccccc23)C(=O)O)cc1 (centres undefined)	42% (active)
O=C(Nc1ccc(C(=O)OCc2cc(=O)n3nc(C4CC4)sc3n2)cc1)c1cccc(F)c1	67%
CC1CCN(S(=O)(=O)c2ccc(NC(=O)CSc3nnnn3C)cc2)CC1	97%
Cc1ccc(-c2nc(CCNC(=O)C(=O)Nc3ccc(C)cc3C)cs2)cc1	66%
CCOc1ccc(NC(=O)C2CCCN(S(=O)(=O)c3ccc(Br)s3)C2)cc1 (centres undefined)	101%
CC1(C)CC(=O)C(C=NCc2ccccc2)=C(O)C1	95%
Cc1cc(N)cc(C(=O)O)c1O	104%
Cc1cc(C)c(NC(=O)CSc2nc3ccccc3nc2N2CCCCC2)c(C)c1	39% (active)
CC(C)(C)c1ccc(NC(=O)CSc2nnc3scc(-c4ccccc4)n23)cc1	41% (active)
CCN(CC)C(=O)Cn1c(C)c(C#N)c2ccccc21	96%
CCc1nnc(NC(=O)c2nc(SC)ncc2Cl)s1	109%
CC(C)Nc1nc(NC(N)=O)nc(NC(C)C)n1	104%
Cc1cccc(-c2nc3cc(NC(=O)COc4ccccc4F)ccc3o2)c1	103%
COc1cc(-c2nc3cccc(C)n3c2Nc2ccc3c(c2)OCCO3)ccc1O	76%

SMILES	survival
COc1cc(NC(=O)c2cc3c(=O)n(Cc4cccs4)ccc3nc2C)cc(OC)c1OC	0% (active)
Cc1ccc(C)c(Cn2nnc(C(=O)NCc3ccc(Cl)cc3Cl)c2N)c1	62%
CCCCN1C(=O)C(O)(CC(=O)c2ccc(C(C)(C)C)cc2)c2ccccc21 (centres undefined)	28%
CCOC(=O)c1ccc2oc(=O)n(Cc3ccccc3)c2c1	83%
CCN(CC)CCCNC(=O)Cc1ccc(NC(=O)N2CCCCc3ccccc32)cc1	79%
Cc1ccc(Cl)cc1Nc1nc2ccccc2c2nncn12	104%
Cc1ccccc1NS(=O)(=O)c1ccc2[nH]cc(C(=O)NC(C)c3ccccc3)c(=O)c2c1 (centres undefined)	90%
Cc1ccccc1C(=O)Nc1nnc(S(=O)(=O)N(C)c2ccc(Cl)cc2)s1	30% (active)
CCN1CCSc2ccc(C(=O)NC(C)c3ccccc3)cc21 (centres undefined)	66%
COc1cc(C(=O)Nc2cc(C)ccc2OCc2cc(=O)n3cc(C)sc3n2)cc(OC)c1OC	89%
CC(C)n1nnnc1SCC(=O)c1ccc2c(c1)OCCO2	87%
CCNc1nc2ccccc2s1	72%
Nc1nn(-c2ccccc2)nc1C(=O)OCc1ccccc1Br	11% (active)
c1ccc2c(c1)n1cnnc1c1nncn21	85%
COc1ccc(C(=O)Nc2nc(-c3nnn(-c4cc(OC)ccc4OC)c3C)ns2)cc1	109%
CCn1c(C(=O)NCCc2ccc(S(N)(=O)=O)cc2)cc2sc(Cl)cc21	71%
CCCCOc1cccc(C(=O)Nc2ccc3oc(-c4cccnc4)nc3c2)c1	46% (active)
CCOCCc1nn2c(=O)cc(COC(=O)C3CCCCC3)nc2s1	88%
COc1cccc(C2CC(=O)Nc3c2c(=O)n(C)c2nc4ccccc4n32)c1 (centres undefined)	67%
Cc1cc(C)cc(-n2cnc3cc(C(=O)NC4CCCCCC4)ccc32)c1	95%
O=C(CN1CCCC1)N1N=C(c2cccs2)CC1c1cccs1 (centres undefined)	86%
COc1ccc(CSc2nc3ccncc3n2CC(=O)Nc2cc(C)cc(C)c2)cc1	60% (active)
Cc1cccc(CCNCc2cc3cc4c(cc3[nH]c2=O)OCO4)c1	85%

SMILES	survival
CCOC(=O)c1cnc2c(Cl)cc(Cl)cc2c1Nc1ccccc1OC	57%
Cc1ccc(C)c(NC(=O)c2nc(S(C)(=O)=O)ncc2N(Cc2ccc(C(C)(C)C)cc2)Cc2ccco2)c1	55% (active)
O=C(Nc1ccc(Cl)cc1C(F)(F)F)c1cc(S(=O)(=O)NCc2ccccc2)ccc1F	130%
COc1ccccc1NC(=O)CSc1nnc(-c2nonc2NC(C)=O)n1-c1ccccc1	63%
COc1ccc(-n2nc(C(=O)NCc3ccc(F)cc3)c3c4ccccc4n(C)c3c2=O)cc1	88%
COC(=O)CC1Oc2ccc(Cl)cc2-n2cc(-c3ccc(F)cc3)nc21 (centres undefined)	90%
CCc1c(C)sc2c1CCN(C(=O)Nc1cc(C)cc(C)c1)C2c1ccccc1 (centres undefined)	55%
CCOC(=O)c1cnc2c(C)cc(C)cc2c1Nc1cccc(C(=O)O)c1	5% (active)
CN(C)CCCC1(O)c2ccccc2CCc2ccccc21	85%
Cc1cccc(CS(=O)(=O)c2ncc(Cl)c(C(=O)Nc3nc4ccc(F)cc4s3)n2)c1	-1% (active)
CCCc1cc(N2CCN(c3cc(Cl)ccc3C)CC2)n2cnnc2n1	30% (active)
Cc1ccc(Cl)cc1NC(=O)CCC(=O)N1CC(C)Sc2ccccc21 (centres undefined)	44% (active)
CCN(CC)CC(=O)Nc1ccc(-c2ccc(NC(=O)CN(CC)CC)cc2)cc1	113%
O=C(COc1ccc(Br)cc1)N/N=C1\SCC(=O)N1c1ccc(F)cc1	95%
Cc1nc(-c2ccc(S(=O)(=O)Nc3ccc(OC(F)(F)F)cc3)cc2)co1	78%
Cc1ccc2oc(C(=O)N3CCC(c4nc5ccccc5s4)CC3)c(C)c2c1	52%
COc1ccc(CCNC(=O)Cc2c(C)c3c(cc(C)c4c(C)c(C)oc43)oc2=O)cc1OC	83%
COc1cc(CN(C(=O)COc2ccc(F)cc2)c2ccccn2)cc(OC)c1OC	81%
COc1cccc(Cc2nc3ccccc3nc2SCC(=O)Nc2ccccc2F)c1	67%
O=C(NCCCc1nc2ccccc2n1Cc1ccc(Cl)cc1)c1ccco1	105%
COc1ccccc1N1CCN(S(=O)(=O)c2ccc(S(=O)(=O)NC3CCCC3)cc2)CC1	55% (active)
COc1ccc(-c2cc3ccc(O)c(CN4CCCC(C)C4)c3oc2=O)cc1 (centres undefined)	79%
CCOc1ccc(CCNS(=O)(=O)c2c(C)nc3scc(C)n3c2=O)cc1OCC	83%

SMILES	survival
COc1ccc(-c2nc(CSCC(=O)NCCc3ccc(C)cc3)c(C)o2)cc1OC	56%
COc1cc(OC)cc(C(=O)Nc2ccc3oc(-c4ccc(Cl)cc4)nc3c2)c1	50% (active)
COc1ccc(CC(=O)Nc2cc(-c3nc4cccnc4s3)ccc2C)cc1	41% (active)
COC(=O)c1cc2oc3ccccc3c2n1Cc1c(F)cccc1Cl	118%
Cc1ccc(-c2cc(C(F)(F)F)c(C#N)c(SCC(=O)O)n2)cc1	66%
Cc1cccc(C(=O)Nc2nnc(S(=O)(=O)N3CCOCC3)s2)c1	58%
Cc1cccc(-c2nc(CCNC(=O)c3ccc(Br)o3)cs2)c1	89%
Cc1cc2nc(-c3ccc(OCc4ccccc4F)cc3)cc(C(F)(F)F)n2n1	45% (active)
CCOC(=O)c1ccc(NC(=O)Cn2nc3c4ccccc4n(Cc4cccc(F)c4)cc-3c2=O)cc1	82%
Cc1nc2ccc(C(=O)N3CCN(Cc4ccccc4)CC3)cc2[nH]1	104%
COc1ccccc1CNC(=O)c1ccc2c(c1)sc1nc(-c3ccc(F)cc3)cn12	63%
CCOC(=O)c1ccc(NC(=O)CS(=O)(=O)Cc2nc(-c3ccc(C)cc3)oc2C)cc1	95%
CCc1ccc(-n2c(=O)c3c4c(sc3n(Cc3ccc(C)cc3)c2=O)CCC4)cc1	132%
Cc1ccccc1CN1c2ccccc2-c2nc(SCC(=O)NCc3ccccc3)ncc2S1(=O)=O	20% (active)
COc1ccc(-c2[nH]c(-c3ccc(C)cc3)nc2SCC(=O)NCC2CCCO2)cc1 (centres undefined)	82%
CCCCC(=O)N1c2ccccc2C(C)(c2ccccc2)CC1(C)C (centres undefined)	-3% (active)
O=C(O)c1ccc(N2C(=O)c3[nH]nc(-c4ccccc4)c3C2c2cccc(F)c2)cc1 (centres undefined)	92%
COc1ccc(C(=O)NCC(c2cccnc2)N2CCN(c3ccccc3F)CC2)cc1OC (centres undefined)	86%
Cc1ccc(S(=O)(=O)Nc2cccc(-c3cn4cccc(C)c4n3)c2)c(C)c1	75%
Cc1ccc(NC(=O)c2cnc3sc(N4CCOCC4)nn3c2=O)cc1N(C)C	80%
